Holding throughout (settings): mRNA level, 48 h; actives raise or lower the signal
Read-out in experiment [1]: Tumor necrosis factor receptor superfamily member 6 (Homo sapiens) (UniProt P25445)
As to the kind of experiment: LTEA_HepaRG_FAS: Life Technologies and Expression Analysis (LTEA) Assay for Fas cell surface death receptor (FAS) using HepaRG (AID 2283447). An outline of the steps:
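Differentiated HepaRG cells in serum-free induction medium were exposed 48 h to 8 half-log concentrations up to 100 uM in 0.5% DMSO, in duplicate. FAS mRNA was measured by qRT-PCR normalised to ACTB, GAPDH and POLR2A; bidirectional fit versus DMSO.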

Read-out in experiment [2]: Fatty acid synthase (Homo sapiens) (UniProt P49327)
As to the kind of experiment: LTEA_HepaRG_FASN: Life Technologies and Expression Analysis (LTEA) Assay for Fatty Acid Synthase (FASN) using HepaRG (AID 2283448). An outline of the steps:
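Differentiated human HepaRG cells were exposed for 48 h in serum-free induction medium to eight half-log concentrations up to 100 uM in 0.5% DMSO, in duplicate. FASN mRNA was quantified by TaqMan qRT-PCR, normalized to ACTB/GAPDH/POLR2A, and fitted bidirectionally against DMSO.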

Read-out in experiment [3]: Cyclin D2 (CCND2), CCND2 (gene 894)
As to the kind of experiment: LTEA_HepaRG_CCND2: Life Technologies and Expression Analysis (LTEA) Assay for Cyclin D2 (CCND2) using HepaRG (AID 2283449).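 Note: CCND2 transcript measured by TaqMan qRT-PCR and normalised to three housekeeping genes.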 An outline of the steps: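 Chemicals in 0.5% DMSO, eight half-log concentrations from 100 uM top, were applied in duplicate for 48 h to human HepaRG cells in serum-free induction medium. CCND2 mRNA by TaqMan qRT-PCR, normalised to ACTB/GAPDH/POLR2A; bidirectional fit versus DMSO.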

Read-out in experiment [4]: Cyclin Dependent Kinase Inhibitor 1A (CDKN1A), CDKN1A (gene 1026)
As to the kind of experiment: LTEA_HepaRG_CDKN1A: Life Technologies and Expression Analysis (LTEA) Assay for Cyclin Dependent Kinase Inhibitor 1A (CDKN1A) using HepaRG (AID 2283450). In outline: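 Differentiated human HepaRG cells, pre-cultured 48 h, were exposed in duplicate for 48 h in serum-free induction medium to eight half-log concentrations up to 100 uM (0.5% DMSO). CDKN1A mRNA was measured by qRT-PCR, normalized to ACTB/GAPDH/POLR2A, bidirectionally fitted versus DMSO.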

Read-out in experiment [5]: Cyclin D1 (CCND1), CCND1 (gene 595)
Description: LTEA_HepaRG_CCND1: Life Technologies and Expression Analysis (LTEA) Assay for Cyclin D1 (CCND1) using HepaRG (AID 2283451).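 For AC50: TaqMan qRT-PCR transcript level normalised to ACTB GAPDH and POLR2A housekeeping genes.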 An outline of the steps:
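Differentiated human HepaRG cells in serum-free induction medium were exposed 48 h to eight half-log concentrations up to 100 uM in 0.5% DMSO; mRNA quantified by TaqMan qRT-PCR, normalized to ACTB, GAPDH, POLR2A, fitted bidirectionally versus DMSO.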

Read-out in experiment [6]: catalase (CAT), CAT (gene 847)
As to the kind of experiment: LTEA_HepaRG_CAT: Life Technologies and Expression Analysis (LTEA) Assay for catalase (CAT) using HepaRG (AID 2283452).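 For AC50: TaqMan qRT-PCR signal normalized to ACTB GAPDH and POLR2A housekeeping genes.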 In outline:
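HepaRG cells in serum-free induction medium, 0.5% DMSO vehicle, exposed 48 h in duplicate over 8 half-log concentrations from 100 uM. CAT mRNA measured by qRT-PCR, normalized to ACTB, GAPDH, POLR2A; bidirectional fit versus DMSO.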

Read-out in experiment [7]: flavin-containing dimethylaniline monooxygenases 3 (FMO3), FMO3 (gene 2328)
Description: LTEA_HepaRG_FMO3: Life Technologies and Expression Analysis (LTEA) Assay for flavin-containing dimethylaniline monooxygenases 3 (FMO3) using HepaRG (AID 2283453). In outline:
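HepaRG, 48 h exposure, 8-pt half-log series from 100 uM, 0.5% DMSO vehicle, duplicates; FMO3 transcript by Fluidigm TaqMan qRT-PCR, housekeeping-normalized; gain/loss fit vs DMSO.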

Read-out in experiment [8]: Cytochrome P450 (CYP1A1), CYP1A1 (gene 1543)
Description: LTEA_HepaRG_CYP1A1: Life Technologies and Expression Analysis (LTEA) Assay for Cytochrome P450 (CYP1A1) using HepaRG (AID 2283454). In outline: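 Differentiated HepaRG cells in serum-free induction medium were exposed in duplicate for 48 h to eight half-log concentrations up to 100 uM in 0.5% DMSO. CYP1A1 mRNA was quantified by TaqMan qRT-PCR, normalized to ACTB, GAPDH and POLR2A.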

Read-out in experiment [9]: Forkhead box O1 (FOXO1), FOXO1 (gene 2308)
As to the kind of experiment: LTEA_HepaRG_FOXO1: Life Technologies and Expression Analysis (LTEA) Assay for Forkhead box O1 (FOXO1) using HepaRG (AID 2283456). In outline: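 Differentiated HepaRG cells, in serum-free induction medium with 0.5% DMSO, exposed 48 h in duplicate to 8-point half-log series from 100 uM. FOXO1 mRNA measured by TaqMan qRT-PCR, normalized to ACTB, GAPDH, POLR2A; bidirectional fit versus DMSO.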

Read-out in experiment [10]: Forkhead box O3 (FOXO3), FOXO3 (gene 2309)
Description: LTEA_HepaRG_FOXO3: Life Technologies and Expression Analysis (LTEA) Assay for Forkhead box O3 (FOXO3) using HepaRG (AID 2283459). An outline of the steps:
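Differentiated human HepaRG cells, 48 h post-plating, exposed in duplicate for 48 h in serum-free induction medium; 8-point half-log series from 100 uM in 0.5% DMSO. FOXO3 mRNA by TaqMan qRT-PCR, normalized to ACTB/GAPDH/POLR2A; bidirectional fit versus DMSO.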

Read-out in experiment [11]: ABC Transporter (ABCB1), ABCB1 (gene 5243)
Description: LTEA_HepaRG_ABCB1: Life Technologies and Expression Analysis (LTEA) Assay for ABC Transporter (ABCB1) using HepaRG (AID 2283460). An outline of the steps: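 HepaRG cells exposed in duplicate for 48 h in serum-free induction medium to eight half-log concentrations up to 100 uM in 0.5% DMSO. ABCB1 mRNA quantified by qRT-PCR, normalised to ACTB, GAPDH and POLR2A; fitted bidirectionally versus DMSO.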

Read-out in experiment [12]: growth arrest and DNA damage 45 (GADD45B), GADD45B (gene 4616)
Description: LTEA_HepaRG_GADD45B: Life Technologies and Expression Analysis (LTEA) Assay for growth arrest and DNA damage 45 (GADD45B) using HepaRG (AID 2283461). An outline of the steps:
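Differentiated HepaRG cells, plated 48 h then switched to serum-free induction medium, were exposed 48 h in duplicate to eight half-log concentrations from 100 uM in 0.5% DMSO; mRNA quantified by qRT-PCR, normalized to ACTB/GAPDH/POLR2A, bidirectional fit versus DMSO.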

Read-out in experiment [13]: ABC Transporter (ABCC3), ABCC3 (gene 8714)
Description: LTEA_HepaRG_ABCC3: Life Technologies and Expression Analysis (LTEA) Assay for ABC Transporter (ABCC3) using HepaRG (AID 2283462). An outline of the steps:
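HepaRG cells in serum-free induction medium were exposed for 48 h in duplicate to 8-point half-log concentrations topping at 100 uM in 0.5% DMSO. ABCC3 mRNA was measured by qRT-PCR normalized to ACTB, GAPDH and POLR2A, with bidirectional fitting versus DMSO.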

Read-out in experiment [14]: ABC Transporter (ABCB11), ABCB11 (gene 8647)
Description: LTEA_HepaRG_ABCB11: Life Technologies and Expression Analysis (LTEA) Assay for ABC Transporter (ABCB11) using HepaRG (AID 2283463). In outline:
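Differentiated human HepaRG cells in serum-free induction medium, dosed in duplicate for 48 h. Eight-point half-log series from 100 uM in 0.5% DMSO; ABCB11 mRNA by qRT-PCR, normalized to ACTB, GAPDH, POLR2A, fitted bidirectionally versus DMSO.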

Read-out in experiment [15]: ABC Transporter (ABCC2), ABCC2 (gene 1244)
As to the kind of experiment: LTEA_HepaRG_ABCC2: Life Technologies and Expression Analysis (LTEA) Assay for ABC Transporter (ABCC2) using HepaRG (AID 2283464). An outline of the steps:
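HepaRG cells were plated 48 h, switched to serum-free induction medium, then exposed in duplicate for 48 h to 8 concentrations (top 100 uM, half-log steps, 0.5% DMSO). ABCC2 mRNA was measured by qRT-PCR normalized to ACTB/GAPDH/POLR2A; bidirectional fitting versus DMSO.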

Read-out in experiment [16]: Broad substrate specificity ATP-binding cassette transporter ABCG2 (Homo sapiens) (UniProt Q9UNQ0)
As to the kind of experiment: LTEA_HepaRG_ABCG2: Life Technologies and Expression Analysis (LTEA) Assay for ABC Transporter (ABCG2) using HepaRG (AID 2283465). In outline:
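Differentiated HepaRG cells were exposed for 48 h in serum-free induction medium to 8 half-log concentrations, top 100 uM, in 0.5% DMSO. ABCG2 mRNA was measured by qRT-PCR, normalized to ACTB, GAPDH and POLR2A, with bidirectional fitting versus DMSO.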

Read-out in experiment [17]: CFLAR gene, CFLAR (gene 8837)
Description: LTEA_HepaRG_CFLAR: Life Technologies and Expression Analysis (LTEA) Assay for CFLAR gene using HepaRG (AID 2283455). In outline:
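Differentiated HepaRG cells in serum-free induction medium were exposed 48 h in duplicate to eight half-log concentrations up to 100 uM in 0.5% DMSO; mRNA measured by TaqMan qRT-PCR, normalized to ACTB, GAPDH, POLR2A; bidirectional fitting versus DMSO.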

Read-out in experiment [18]: growth arrest and DNA damage 45 (GADD45A), GADD45A (gene 1647)
Description: LTEA_HepaRG_GADD45A: Life Technologies and Expression Analysis (LTEA) Assay for growth arrest and DNA damage 45 (GADD45A) using HepaRG (AID 2283458). In outline:
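Differentiated HepaRG cells were exposed in duplicate for 48 h in serum-free induction medium to 8-point half-log concentrations up to 100 uM in 0.5% DMSO. GADD45A mRNA was measured by TaqMan qRT-PCR, normalized to ACTB, GAPDH and POLR2A, with bidirectional fitting versus DMSO.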

Active and inactive are the calls of the source. Rule for the calls: active = hit-call score of the fitted dose curve at least 0.9, where 1 is the maximum; inactive = score below 0.9.

Fatty acid synthase (Homo sapiens), sequence (P49327 whole entry, looked up): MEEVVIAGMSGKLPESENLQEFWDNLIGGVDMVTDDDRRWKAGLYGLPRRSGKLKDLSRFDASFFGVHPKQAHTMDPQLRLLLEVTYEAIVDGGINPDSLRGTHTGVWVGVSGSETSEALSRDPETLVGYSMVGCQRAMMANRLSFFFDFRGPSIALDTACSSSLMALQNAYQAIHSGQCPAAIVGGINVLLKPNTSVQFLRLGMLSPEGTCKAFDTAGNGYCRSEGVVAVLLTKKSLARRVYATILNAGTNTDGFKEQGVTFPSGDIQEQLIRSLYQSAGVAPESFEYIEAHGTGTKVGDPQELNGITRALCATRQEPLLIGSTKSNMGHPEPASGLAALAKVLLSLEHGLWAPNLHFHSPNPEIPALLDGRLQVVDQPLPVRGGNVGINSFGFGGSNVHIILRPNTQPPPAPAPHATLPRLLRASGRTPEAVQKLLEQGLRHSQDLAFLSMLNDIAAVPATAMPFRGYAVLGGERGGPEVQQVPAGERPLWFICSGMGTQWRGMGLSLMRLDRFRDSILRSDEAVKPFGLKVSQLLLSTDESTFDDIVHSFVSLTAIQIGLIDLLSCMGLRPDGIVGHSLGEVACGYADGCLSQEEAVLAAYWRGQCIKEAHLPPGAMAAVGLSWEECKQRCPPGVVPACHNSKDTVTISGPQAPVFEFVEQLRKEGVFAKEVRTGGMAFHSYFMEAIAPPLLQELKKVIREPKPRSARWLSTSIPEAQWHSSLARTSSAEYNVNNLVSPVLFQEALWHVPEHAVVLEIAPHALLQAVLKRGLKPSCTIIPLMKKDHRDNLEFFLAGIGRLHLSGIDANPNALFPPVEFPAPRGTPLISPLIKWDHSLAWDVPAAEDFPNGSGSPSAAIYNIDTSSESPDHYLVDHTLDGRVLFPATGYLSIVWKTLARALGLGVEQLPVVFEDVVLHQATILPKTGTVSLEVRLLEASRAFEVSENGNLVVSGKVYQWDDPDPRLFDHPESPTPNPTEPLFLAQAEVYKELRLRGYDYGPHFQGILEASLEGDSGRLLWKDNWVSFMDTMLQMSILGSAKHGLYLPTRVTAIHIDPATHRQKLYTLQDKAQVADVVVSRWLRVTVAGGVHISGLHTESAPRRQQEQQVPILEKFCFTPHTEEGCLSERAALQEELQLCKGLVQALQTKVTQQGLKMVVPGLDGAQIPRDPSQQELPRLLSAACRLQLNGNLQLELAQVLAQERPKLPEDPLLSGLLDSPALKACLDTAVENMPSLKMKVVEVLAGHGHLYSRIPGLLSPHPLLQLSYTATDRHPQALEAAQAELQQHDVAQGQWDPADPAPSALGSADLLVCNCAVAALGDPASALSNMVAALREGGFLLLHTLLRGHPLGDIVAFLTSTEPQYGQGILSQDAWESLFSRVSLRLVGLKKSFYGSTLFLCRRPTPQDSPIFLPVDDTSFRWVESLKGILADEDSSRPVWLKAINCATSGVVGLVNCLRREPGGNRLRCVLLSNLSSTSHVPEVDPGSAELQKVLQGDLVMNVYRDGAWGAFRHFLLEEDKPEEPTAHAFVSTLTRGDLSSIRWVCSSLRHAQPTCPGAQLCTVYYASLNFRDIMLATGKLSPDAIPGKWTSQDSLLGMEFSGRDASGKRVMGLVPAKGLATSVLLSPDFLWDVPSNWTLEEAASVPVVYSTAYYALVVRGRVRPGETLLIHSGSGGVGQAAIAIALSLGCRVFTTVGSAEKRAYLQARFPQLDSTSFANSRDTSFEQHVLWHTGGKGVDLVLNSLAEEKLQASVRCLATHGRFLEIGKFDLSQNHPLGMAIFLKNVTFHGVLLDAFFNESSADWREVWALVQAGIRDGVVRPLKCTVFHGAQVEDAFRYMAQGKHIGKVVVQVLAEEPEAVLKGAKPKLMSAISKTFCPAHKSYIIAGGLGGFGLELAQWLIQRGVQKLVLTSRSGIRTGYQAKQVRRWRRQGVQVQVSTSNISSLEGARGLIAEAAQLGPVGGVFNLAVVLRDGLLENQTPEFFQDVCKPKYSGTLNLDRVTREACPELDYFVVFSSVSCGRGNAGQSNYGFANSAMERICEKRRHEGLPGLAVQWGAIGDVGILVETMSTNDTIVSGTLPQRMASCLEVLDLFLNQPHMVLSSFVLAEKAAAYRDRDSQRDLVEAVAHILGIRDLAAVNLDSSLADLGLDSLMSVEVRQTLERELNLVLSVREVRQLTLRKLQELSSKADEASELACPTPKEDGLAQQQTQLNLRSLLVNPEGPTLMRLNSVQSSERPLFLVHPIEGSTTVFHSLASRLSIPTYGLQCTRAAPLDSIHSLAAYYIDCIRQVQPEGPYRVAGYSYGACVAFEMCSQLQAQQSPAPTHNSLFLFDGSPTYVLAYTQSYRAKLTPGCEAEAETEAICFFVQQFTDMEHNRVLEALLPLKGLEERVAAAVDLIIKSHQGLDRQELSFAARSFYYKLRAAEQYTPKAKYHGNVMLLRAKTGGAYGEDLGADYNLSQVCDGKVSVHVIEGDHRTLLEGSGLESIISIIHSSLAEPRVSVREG
Broad substrate specificity ATP-binding cassette transporter ABCG2 (Homo sapiens), sequence (Q9UNQ0 whole entry, looked up): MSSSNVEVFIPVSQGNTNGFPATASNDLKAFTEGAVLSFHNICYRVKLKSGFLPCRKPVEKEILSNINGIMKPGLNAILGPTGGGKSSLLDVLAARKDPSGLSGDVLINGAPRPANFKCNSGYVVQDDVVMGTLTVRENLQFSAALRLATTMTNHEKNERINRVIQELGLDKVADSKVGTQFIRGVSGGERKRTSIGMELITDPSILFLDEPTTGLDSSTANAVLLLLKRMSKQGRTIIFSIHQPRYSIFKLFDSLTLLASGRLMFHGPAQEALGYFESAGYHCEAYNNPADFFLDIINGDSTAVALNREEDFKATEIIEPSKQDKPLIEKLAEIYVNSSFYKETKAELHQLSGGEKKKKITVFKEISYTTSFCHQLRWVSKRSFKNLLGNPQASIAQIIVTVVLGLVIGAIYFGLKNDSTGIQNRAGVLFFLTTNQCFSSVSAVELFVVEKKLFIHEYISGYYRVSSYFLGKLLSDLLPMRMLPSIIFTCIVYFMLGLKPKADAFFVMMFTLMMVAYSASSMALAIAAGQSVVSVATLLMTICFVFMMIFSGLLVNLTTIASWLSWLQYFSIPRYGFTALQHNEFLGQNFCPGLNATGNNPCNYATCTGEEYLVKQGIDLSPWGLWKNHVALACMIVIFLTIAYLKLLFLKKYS

In general, AC50 refers to the concentration giving half of the maximal activity seen. With `COP(=O)(OC)OC(Br)C(Cl)(Cl)Br` (centres undefined), the compound was called inactive in experiment [1], in [2], in [3], in [4], in experiment [5] and in experiment [6]. The result in experiment [7], in experiment [9], in experiment [10], in experiment [11], in experiment [12] and in experiment [13] was inactive. Also, the call in [14], in experiment [15] and in experiment [16] was inactive. Moreover, in experiment [8], the half-maximal activity concentration (AC50) is 50 µM (active).
Regarding `CC(C)=CC1C(C(=O)OCN2C(=O)C3=C(CCCC3)C2=O)C1(C)C` (centres undefined), the outcome in experiment [2], in experiment [4], in experiment [5], in experiment [6], in [7] and in experiment [17] was inactive. Besides, the compound was classed as inactive in experiment [9], in experiment [18], in experiment [10], in experiment [11], in experiment [12] and in experiment [13]. The call in [14], in [15] and in experiment [16] was inactive. The AC50 in [8] is 50 µM (active).
For the compound `C=C(C)[C@H]1Cc2c(ccc3c2O[C@@H]2COc4cc(OC)c(OC)cc4[C@@H]2C3=O)O1`, the half-maximal activity concentration (AC50) in experiment [1] was 13.1 µM (active); in [2] it was 20.8 µM (active); in [4] it was 1.41 µM (active); in experiment [5] it was 22.8 µM (active); in experiment [6], 1.75 µM (active); in experiment [7], 5.89 µM (active). The concentration at half-maximal activity (AC50) in experiment [8] is 2.44 µM (active); in experiment [9] it was 11.7 µM (active); in experiment [18], 6.57 µM (active); in experiment [11], 18.6 µM (active); in [12] it was 16.5 µM (active); in experiment [14], 7.9 µM (active). The AC50 in [15] was 15.2 µM (active); in experiment [16], 1.18 µM (active). Moreover, the compound was classed as inactive in [3], in [17], in experiment [10] and in [13].
For `COP(=O)(OC)SCn1c(=O)oc2cc(Cl)cnc21`, the call in experiment [2], in experiment [3], in experiment [4], in experiment [6], in experiment [7] and in [17] was inactive. For the same compound, the outcome in [9], in experiment [10], in experiment [11], in experiment [12], in [13] and in experiment [15] was inactive. In addition, the compound was called inactive in experiment [16]. For the same compound, the AC50 in [5] is 78.5 µM (active); in experiment [8] it was 38.6 µM (active); in [18], 0.029 µM (active); in [14], 39.3 µM (active).
On to `O=c1ccc(=O)[nH][nH]1`, for which the call in experiment [2], in experiment [3], in experiment [4], in experiment [5], in [6] and in [7] was inactive. Also, the compound was called inactive in experiment [8], in experiment [17], in experiment [9], in experiment [18], in experiment [10] and in experiment [11]. The call in experiment [12], in [13], in experiment [14], in experiment [15] and in experiment [16] was inactive.

The values are drawn from PubChem BioAssay (EPA / NIEHS).
